The supplement of paper PMC13380429

Tested on: Vero E6 infected with SARS-CoV-2
Experiment: inhibition of SARS-CoV-2 cytopathic effect; higher = more antiviral protection, active = above 15
Conditions: 48 h

Measured: inhibition of SARS-CoV-2 cytopathic effect

N=C(NCc1ccc(Cl)cc1)SCCCc1c[nH]cn1 [clobenpropit]
inactive: 1 nM 1.58% | 8.33 nM 1.91% | 100 nM 1.78% | 833.33 nM 1.78% | 10000 nM 0.31%

N=C(N)NCCC[C@@H](NC(=O)[C@@H]1CCCN1C(=O)[C@@H]1CSSCCC(=O)N[C@@H](Cc2ccc(O)cc2)C(=O)N[C@@H](Cc2ccccc2)C(=O)N[C@@H](CCC(N)=O)C(=O)N[C@@H](CC(N)=O)C(=O)N1)C(=O)NCC(N)=O [desmopressin-acetate]
inactive: 1 nM -0.33% | 8.33 nM -2.9% | 100 nM 0.69% | 833.33 nM 0.25% | 10000 nM 0.02%

Nc1n[nH]c2nnc(-c3c(-c4ccccc4)nn4ccccc34)cc12
inactive: 1 nM 0.55% | 8.33 nM -0.27% | 100 nM -1.29% | 833.33 nM 1.74% | 10000 nM -2.81%

CC(C)(C)NCC(O)COc1cc(Cl)ccc1Cl (stereo not given) [cloranolol]
inactive: 1 nM -3.31% | 8.33 nM -3.27% | 100 nM -3.87% | 833.33 nM -3.29% | 10000 nM -8.51%

O=C(O)COC(=O)Cc1ccccc1Nc1c(Cl)cccc1Cl [aceclofenac]
inactive: 1 nM 0.39% | 8.33 nM 0.9% | 100 nM 0.17% | 833.33 nM -0.85% | 10000 nM 0.58%

CC(C)=CCC/C(C)=C/CC/C(C)=C/CSc1ccccc1C(N)=O [farnesyl-thiosalicylic-acid-amide]
inactive: 1 nM -1.77% | 8.33 nM -2.42% | 100 nM -3.06% | 833.33 nM -5.68% | 10000 nM -2.46%

CO[C@@]12[C@H](COC(N)=O)C3=C(C(=O)C(C)=C(N)C3=O)N1C[C@@H]1N[C@@H]12 [mitomycin-C]
inactive: 1 nM -6.42% | 8.33 nM -2.65% | 100 nM -0.38% | 833.33 nM -1.53% | 10000 nM -5.17%

C=CC(=O)Nc1cc2c(Nc3ccc(F)c(Cl)c3)ncnc2cc1OCCCN1CCOCC1 [canertinib]
inactive: 1 nM 2.3% | 8.33 nM -2.25% | 100 nM -6.93% | 833.33 nM -13.4% | 10000 nM -20.1%

Nc1nc(=O)n([C@H]2C[C@H](O)[C@@H](CO)O2)cc1Cl [cytochlor]
inactive: 1 nM 0.97% | 8.33 nM 0.46% | 100 nM 0.45% | 833.33 nM 1.92% | 10000 nM -1.33%

O=C(O)c1ccc2cc(-c3ccc(O)c(C45CC6CC(CC(C6)C4)C5)c3)ccc2c1
inactive: 1 nM 1.24% | 8.33 nM 1.61% | 100 nM -0.4% | 833.33 nM -2.65% | 10000 nM -7.34%

COc1cc(C(=O)N2CCOCC2)cc(OC)c1OC [trimetozine]
inactive: 1 nM 0.84% | 8.33 nM 0.93% | 100 nM 1.16% | 833.33 nM 4.1% | 10000 nM 2.28%

CCCCc1ccc(NS(=O)(=O)c2ccc(F)cc2)cc1
inactive: 1 nM -1.42% | 8.33 nM -2.12% | 100 nM -1.58% | 833.33 nM -3.93% | 10000 nM -1.95%

CC[N+](C)(CC)CCOC(=O)C(O)(c1ccccc1)C1CCCCC1 (stereo not given) [oxyphenonium]
inactive: 1 nM -1.8% | 8.33 nM -1.33% | 100 nM -2.81% | 833.33 nM 0.58% | 10000 nM -1.5%

CCOC(=O)c1ncc2[nH]c3ccc(OCc4ccccc4)cc3c2c1COC
inactive: 1 nM 2.48% | 8.33 nM 0.26% | 100 nM 0.32% | 833.33 nM 2.46% | 10000 nM -5.3%

Nc1ncnc2c1C(=O)N(c1ccc([C@H]3CC[C@H](CC(=O)O)CC3)cc1)CCO2
inactive: 1 nM 4.58% | 8.33 nM 2.44% | 100 nM -0.31% | 833.33 nM 5.58% | 10000 nM 4.43%

CNC(=O)c1c(C)oc2cc(Oc3ncnc4cc(OC)c(OC)cc34)ccc12 [fruquintinib]
inactive: 1 nM 2.39% | 8.33 nM -2.79% | 100 nM -1.12% | 833.33 nM -3.32% | 10000 nM -0.11%

c1nc2c(NC3CCCCC3)nc(Nc3ccc(N4CCOCC4)cc3)nc2[nH]1 [reversine]
inactive: 1 nM 3.13% | 8.33 nM 6.21% | 100 nM 1.52% | 833.33 nM -0.29% | 10000 nM -7.06%

Cc1ccccc1N1CCN(S(=O)(=O)C[C@]23CC[C@H](C[C@@H]2NC(=O)[C@@H](N)CCS(C)(=O)=O)C3(C)C)CC1
inactive: 1 nM 0.06% | 8.33 nM 2.09% | 100 nM 2.92% | 833.33 nM 1.11% | 10000 nM 0.11%
